Bioassay records (PubChem BioAssay)
Sampled rows, rich in hits. Any-hit rate of the full collection: about 22%.
Measles CPE = compounds protecting cells from measles virus cytopathic effect, primary screen, measles RdRp inhibitor project, single point, MLSMR library, absorbance; Measles virus-infected cells, CPE protection; protection (pct of control), % at 4 µM; 1.5% of 140,000 active; AID 841, 2007; in the data active = protection mostly above about 24%, no sharp cut-off; inactive = mostly below about 26%
CYP2C9 activ = human CYP2C9 activators, primary screen, biochemical, luminescence. recombinant CYP2C9, luciferin-H conversion; stronger effect = higher value; factor 1 = untreated enzyme, 0 = blocked. activation factor at 5 µM. 1.4% of 96,000 active. AID 1024, 2008;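 active = activation factor of 2 or more for CYP2C9 at a 5 µM dose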;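 note: 0 = sulfaphenazole-blocked wells and 1 = vehicle-only wells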
CYP2C9 inh = blockers of cytochrome P450 2C9 activity – biochemical, luminescence, ADME assay, primary screen. 20% of 96,000 active. inhibition, % at 5 µM. CYP2C9 Supersomes, luciferin-H conversion;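 active = blocking of liver enzyme CYP2C9 beyond about 50% at 5 µM, limit read from the data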
CYP2C19 activ = human CYP2C19 activators, primary screen, biochemical, luminescence. recombinant CYP2C19, luciferin-H EGE luminescence; stronger effect = higher value; 0 = fully inhibited enzyme, 1 = untreated enzyme. activation factor at 5 µM. Cytochrome P450 2C19 (Homo sapiens), P33261. 96,000 tested, under 10 active;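 active = activation factor of at least 2 at 5 µM in the primary screen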;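 note: 0 = wells with 2.5 mM tranylcypromine and 1 = vehicle-only wells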
Target sequence (P33261 whole entry, looked up): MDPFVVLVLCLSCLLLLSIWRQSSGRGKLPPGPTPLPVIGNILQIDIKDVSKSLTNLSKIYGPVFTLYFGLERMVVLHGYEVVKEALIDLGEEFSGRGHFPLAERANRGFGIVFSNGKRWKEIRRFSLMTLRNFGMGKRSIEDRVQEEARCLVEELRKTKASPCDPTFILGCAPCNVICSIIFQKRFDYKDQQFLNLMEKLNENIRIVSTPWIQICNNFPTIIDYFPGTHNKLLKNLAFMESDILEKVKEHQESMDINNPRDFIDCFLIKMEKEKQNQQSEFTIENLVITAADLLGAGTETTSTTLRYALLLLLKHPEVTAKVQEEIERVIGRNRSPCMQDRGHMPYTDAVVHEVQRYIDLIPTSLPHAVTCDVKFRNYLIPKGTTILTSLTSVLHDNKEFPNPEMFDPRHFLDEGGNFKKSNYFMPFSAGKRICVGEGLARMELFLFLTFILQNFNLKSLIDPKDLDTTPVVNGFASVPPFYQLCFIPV
CYP2C19 inhib = blockers of cytochrome P450 2C19 activity – biochemical, luminescence, ADME assay, primary screen | P33261 | CYP2C19 Supersomes, luciferin-H EGE luminescence, 30 min | inhibition, % at 5 µM | 21% of 96,000 active;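 active = CYP2C19 inhibition above a set limit at 5 µM in the primary screen, cut at about 50% in these data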;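 note: plate controls were negative control wells for no effect and 2.5 mM tranylcypromine positive control for full effect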
Active calls of the source: *; / = no result given.

SMILES | Measles CPE | CYP2C9 activ | CYP2C9 inh | CYP2C19 activ | CYP2C19 inhib
COc1cc(NC(=O)c2ccc(COc3ccccc3Br)o2)cc(OC)c1OC | 9 | 0.6 | 41 | 0.7 | 31
CCn1cc([N+](=O)[O-])c(C(=O)N2CCCC2)n1 | 5 | 0.6 | 41 | 0.4 | 56*
CN(Cc1ccccc1)c1oc(COc2ccccc2F)nc1C#N | 6 | 0 | 99* | 0 | 100*
COC(=O)c1cn(-c2ccccc2)nc1-c1ccccc1 | 7 | 0.8 | 21 | 0.8 | 16
O/N=C/c1ccccc1OCc1ccccc1Cl | 19 | 0.8 | 21 | 0.7 | 34
Cc1ccc(S(=O)(=O)N=S(CC2CC2(Cl)Cl)CC2CC2(Cl)Cl)cc1 (centres undefined) | 0 | 0.6 | 44 | 0.4 | 62*
COC(=O)c1ccc(C)c(NC(=O)CN(c2cc(OC)ccc2OC)S(C)(=O)=O)c1 | 2 | 0.7 | 29 | 0.4 | 56*
Oc1ccc(/C=N/Nc2nccnc2Cl)cc1 | 7 | 0 | 100* | 0 | 98*
Cn1c(SCC(=O)c2ccc(F)cc2)nnc1-c1cnccn1 | 3 | 1.1 | -6 | 0.6 | 37
CC1CCN(CC(=O)Nc2ccccc2Sc2ccccc2)CC1 | 5 | / | / | / | /
O=C(Nc1ccccc1)c1cnc2n(c1=O)CCS2 | 13 | 0.7 | 35 | 0.9 | 7
CNC(=O)c1nc(C)n(-c2cc(Cl)ccc2Cl)n1 | 2 | 1.1 | -13 | 1.1 | -8
Cc1ccc(N(CC(=O)N2CCc3ccccc32)C2=NC(=O)CS2)cc1 | 4 | 0.3 | 67* | 0.4 | 56*
COC(=O)Cn1c(=O)sc2ccccc21 | 16 | 1.1 | -11 | 1 | 3
Brc1ccc(-c2nnc3n2-c2ccccc2CC3)cc1 | 6 | 0.4 | 63* | 0.1 | 86*
CC(C)Cc1cc(C(=O)Nc2cc(C(F)(F)F)ccc2Cl)no1 | 1 | 2.7* | -170 | 0.9 | 10
COc1ccc(-c2ncc3ccccn23)cc1 | 4 | 0.5 | 49 | 0.4 | 62*
COc1ccc(-c2csc(NC(=O)c3ccccc3NS(=O)(=O)c3ccc(C)cc3)n2)cc1 | 8 | / | / | / | /
COCCCNC(=S)N(Cc1cccnc1)Cc1ccc(OC)c(OC)c1 | 16 | / | / | / | /
CCOc1ccc(NC(=O)CSc2nnc(Cn3cnc([N+](=O)[O-])n3)n2C)cc1 | 21 | / | / | / | /
COc1nc2c(C)cccc2cc1-c1noc(-c2ccncc2)n1 | / | 0.5 | 50 | 0.4 | 63*
O=C(/C=C/c1ccc(Cl)cc1)N1CCN(c2ccc(Cl)cc2[N+](=O)[O-])CC1 | 3 | 0.6 | 44 | 0.5 | 54*
Cc1ccc(C)c(NC(=O)CSc2nnc(CCNC(=O)OC(C)(C)C)o2)c1 | 7 | 0.7 | 34 | 0.2 | 80*
Cc1cc(C)c(S(=O)(=O)N2CCCCC2)cc1N(C)S(=O)(=O)c1ccc(Cl)cc1 | 5 | 0.3 | 71* | 0.6 | 38
O=C(COC(=O)c1ccc(S(=O)(=O)NCc2ccco2)cc1)NCC1CCCCC1 | 3 | 0.4 | 58* | 0.8 | 17
SMILES | Measles CPE | CYP2C9 activ | CYP2C9 inh | CYP2C19 activ | CYP2C19 inhib
COCCCn1c(SCC(=O)NCc2ccccc2)nc2ccccc2c1=O | 5 | / | / | / | /
CS(=O)(=O)N(CC(=O)N1CCCC1)c1cc(Cl)c(Cl)cc1Cl | 2 | 0.5 | 45 | 0.1 | 90*
COC(=O)/C(=C/c1ccco1)NC(=O)c1ccco1 | 17 | / | / | / | /
CCOC(=O)c1ccc(NC(=O)CC2S/C(=N/N=C/c3c[nH]c4ccccc34)NC2=O)cc1 (centres undefined) | 28* | / | / | / | /
COc1cccc(-c2cc(N)nn2C(=O)Nc2ccc(Cl)cc2)c1 | 14 | 0.8 | 25 | 1.1 | -7
C/C(=C\C(=O)Nc1nccs1)c1ccccc1 | 28 | 0.7 | 28 | 0.6 | 39
COc1cc(OC)c(NC(=O)Cn2cccc2)cc1Cl | 36 | 0.8 | 22 | 0.6 | 39
CCn1c(C(c2ccccc2)c2ccccc2)n[nH]c1=S | 5 | 0.2 | 82* | 0.6 | 41
CCOC(=O)C1=C(C)N(C)C(C)=C(C(=O)OCC)C1c1ccc(Cl)cc1 | 4 | / | / | / | /
Cc1ccc(CN2CCN(c3ncccn3)CC2)o1 | 2 | 0.7 | 31 | 0.3 | 68*
O=C(Nc1nc(-c2ccccc2)cs1)c1cccnc1 | 18 | 0.6 | 37 | 0.3 | 67*
CCOc1ccc2nc(NS(=O)(=O)c3ccc(NC(C)=O)cc3)sc2c1 | 26 | 0.8 | 15 | 1 | 5
CCN(C(=O)CN1CCN(c2ccc(O)cc2)CC1)c1c(N)n(Cc2ccccc2)c(=O)[nH]c1=O | 9 | 1 | -2 | 1 | 0
Fc1ccc(-c2nnc(NC3=NCCCCC3)o2)cc1 | 13 | 0.7 | 28 | 0.4 | 56*
COc1ccc(NC(=O)CCn2nnc(-c3ccc(C)cc3)n2)cc1OC | 55* | / | / | / | /
CCOC(=O)CCCOC(=O)c1ccc(S(=O)(=O)N(C)C)cc1 | 9 | / | / | / | /
COc1ccc(NC(=O)C2CCN(C(=O)NCc3ccccc3)CC2)cc1 | 4 | 0.9 | 9 | 1 | 0
O=C(Cc1ccccc1)NC(=S)Nc1cccc(C(F)(F)F)c1 | 13 | 0.9 | 13 | 1 | 2
COc1ccccc1C1/C(=C(/O)c2ccccc2)C(=O)C(=O)N1CC(C)O (centres undefined) | 4 | 1 | 5 | 1 | -4
CC(=O)N1N=C(N)SC1c1cccc([N+](=O)[O-])c1 (centres undefined) | 6 | / | / | / | /
CCCCC(=O)Nc1ccc(NC(=O)CCCC)nc1 | 2 | 0.8 | 24 | 0.7 | 25
COC(=O)c1c(C)[nH]c(C)c1-c1ccccc1 | 14 | 0.7 | 27 | 0.4 | 60*
CCC(NC(=O)NCCCn1ccnc1)(C(F)(F)F)C(F)(F)F | 1 | 0.2 | 85* | 0 | 97*
COc1ccccc1OCc1ccc(C(=O)NN)cc1 | 11 | 0.5 | 46 | 0.4 | 62*
Cc1ccc(-c2nnc3sc(CCc4ccccc4)nn23)cc1 | 6 | 0.2 | 76* | 0.3 | 65*
